# In the supplement of paper PMC13380429:
# Assays:
# [1] = test system: Vero E6 infected with SARS-CoV-2; assay: morphology score (similarity to uninfected cells); higher = more like uninfected cells; conditions: 24 h
# [2] = test system: Vero E6 infected with SARS-CoV-2; assay: SARS-CoV-2 infection rate relative to infected DMSO; higher = more infection, active = 60 or less; conditions: 24 h
SMILES,morphology score [1],SARS-CoV-2 infection rate [2]
CCCCCCCCNC(C)C(O)c1ccc(SC(C)C)cc1 (stereo not given) [suloctidil] (10 µM),0.834,21.5% (active)
C[C@@H]1O[C@@H](O[C@H]2[C@H](Oc3cc(O)c4c(c3)O[C@H](c3ccc(O)cc3)CC4=O)O[C@H](CO)[C@@H](O)[C@@H]2O)[C@H](O)[C@H](O)[C@H]1O [Naringin (Naringoside)] (10 µM),0.254,106% (inactive)
COc1cccc(N(C)C(=S)Oc2ccc3c(c2)CCCC3)n1 [liranaftate] (10 µM),0.341,94% (inactive)
COC[C@@H](c1ccc(C(F)(F)F)cc1)N1CCN(C2(C)CCN(C(=O)c3c(C)ncnc3C)CC2)C[C@@H]1C [vicriviroc] (10 µM),0.189,100% (inactive)
c1ccc(CN2CCC3(CCc4ccccc43)CC2)cc1 (10 µM),0.228,80.5% (inactive)
O=C(O)CSc1nnc(Br)n1-c1ccc(C2CC2)c2ccccc12 [lesinurad] (10 µM),0.0859,95% (inactive)
O=C1[C@@H]2[C@H]3CC[C@H](C3)[C@@H]2C(=O)N1C[C@@H]1CCCC[C@H]1CN1CCN(c2nsc3ccccc23)CC1 [lurasidone] (10 µM),0.0507,96.5% (inactive)
COC(=O)N/N=C/c1c[n+]([O-])c2ccccc2[n+]1[O-] [carbadox] (10 µM),0.227,85% (inactive)
CN(C)CCOc1cc(-c2cn[nH]c2)ccc1NC(=O)C1COc2ccccc2O1 (stereo not given) (0.833333 µM),0.294,76.5% (inactive)
O=C1NCC2(CCN(CCc3ccccc3)CC2)O1 [fenspiride] (10 µM),0.208,101% (inactive)
CCCCCCCCCCCCCCCC(=O)O[C@@H]1[C@@H](O)[C@@H](O)[C@@H]([C@H](NC(=O)[C@@H]2C[C@@H](CCC)CN2C)[C@H](C)Cl)O[C@@H]1SC [clindamycin-palmitate] (10 µM),0.0793,108% (inactive)
COc1ccc(-c2nc(N3CCOCC3)c3sc(CN(C)c4ncc(C(=O)NO)cn4)cc3n2)cn1 (10 µM),-0.449,116% (inactive)
O=C(O)[C@H](CC(=O)N1C[C@H]2CCCC[C@H]2C1)Cc1ccccc1 [mitiglinide] (10 µM),0.0871,108% (inactive)
CC(C)COC(=O)c1ccc(N)cc1 [isobutamben] (10 µM),0.0167,106% (inactive)
Cc1ccnc2c1NC(=O)c1cccnc1N2C1CC1 [nevirapine] (10 µM),0.173,104% (inactive)
O=c1c(O)c(-c2ccc(O)c(O)c2)oc2cc(O)cc(O)c12 [quercetin] (10 µM),0.0809,102% (inactive)
CO[C@H]1C[C@@H]2CC[C@@H](C)[C@@](O)(O2)C(=O)C(=O)N2CCCC[C@H]2C(=O)O[C@H]([C@H](C)C[C@@H]2CC[C@H](n3cnnn3)[C@H](OC)C2)CC(=O)[C@H](C)/C=C(\C)[C@@H](O)[C@@H](OC)C(=O)[C@H](C)C[C@H](C)/C=C/C=C/C=C/1C [zotarolimus] (0.833333 µM),-0.292,119% (inactive)
CC(C)C[C@@H](C(=O)N[C@H](C(=O)OC1CCCC1)c1ccccc1)[C@H](O)C(=O)NO [tosedostat] (10 µM),0.243,97% (inactive)
Cc1[nH]c(/C=C2\C(=O)Nc3ccc(F)cc32)c(C)c1C(=O)NCCN1CCCC1 [toceranib] (0.833333 µM),-0.0721,26% (active)
O=c1ccn([C@@H]2O[C@H](CO)[C@@H](O)[C@H]2O)c(=O)[nH]1 [uridine] (10 µM),0.318,96.5% (inactive)
CNCC[C@H](Oc1cccc2ccccc12)c1cccs1 [duloxetine] (10 µM),0.747,47% (active)
C[C@@H]1C[C@H]2[C@@H]3C[C@H](F)C4=CC(=O)C=C[C@]4(C)[C@@]3(F)[C@@H](O)C[C@]2(C)[C@@]1(O)C(=O)COC(=O)C(C)(C)C [flumethasone-pivalate] (10 µM),0.324,80% (inactive)
CCn1cc(C(=O)O)c(=O)c2ccc(-c3ccncc3)cc21 [rosoxacin] (10 µM),0.148,112% (inactive)
COc1cccc(CCc2ccccc2OCC[C@@H]2C[C@@H](O)CN2C)c1 (10 µM),0.533,54.5% (active)
COc1cc2c(cc1OC)CC(=O)N(CCCN(C)C[C@H]1Cc3cc(OC)c(OC)cc31)CC2 [ivabradine] (10 µM),0.15,112% (inactive)
